This is a sample that favours compounds with a hit; in the whole collection about 1.2% have one here.
PrP 5UTR inh: inhibition of PrP 5' UTR reporter expression | cell-based PrP 5' UTR mRNA reporter, plate reader | inhibition, % (concentration not given with the values) | 340,000 tested, 0.35% active; in the data active means inhibition above about 52%; further: 0 = median of the neutral control wells
BJeLR lethal: kills HRASV12-expressing BJeLR cells; BJeLR (HRASV12) viability, CellTiter-Glo ATP luminescence, 48 h; inhibition, % (concentration not given with the values); 300,000 tested, 0.17% active; in the data active means inhibition above about 50%
PrPC TRFRET: inhibitors of human cell surface prion protein PrPC | P04156 | TR-FRET read-out | inhibition, % at 13.8 µM | 370,000 tested, 0.43% active | AID 720596; in the data active means inhibition above about 24%; further: 0% = median of the test wells and 100% = reference compound wells
3CLpro inhibitor: SARS-CoV 3CLpro protease inhibition | P0C6X7 | recombinant SARS-CoV 3CLpro, quenched FRET peptide cleavage | inhibition, % at 6 µM | 290,000 tested, 0.14% active | AID 1706; in the data active means inhibition above about 12%
SSB-PriA inh: blocks PriA binding to SSB C-terminal tail; inhibition, % at 33 µM; 430,000 tested, 0.6% active; AlphaScreen SSBct-PriA binding, biotinylated peptide; AID 1272365; in the data active means inhibition mostly above about 37%, no sharp cut-off; inactive means mostly below about 20%;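 further: plate controls were negative control peptide for no effect and reference peptide for full effect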
PrPC confirm: cell surface PrPC inhibition, TR-FRET confirmation | cell surface PrPC level | AID 743200 | inhibition, % at 13.8 µM | 1,500 tested, 65% active | shares compounds with PrPC TRFRET; in the data active means inhibition above about 25%
LD9 cytotox: kills or reduces viability of LD9 cells in PrPc counter-screen. shares compounds with PrPC TRFRET. LD9 cells cytotoxicity, luminescence viability. inhibition, % at 13.8 µM. 1,500 tested, 29% active. AID 743201; in the data active means inhibition above about 9.5%
An asterisk follows results filed as active.

Cn1c2ccccc2c(=O)c2ccc(C#Cc3ccc(N)cc3)cc21 was read as PrP 5UTR inh -18, BJeLR lethal -9, PrPC TRFRET 29*, 3CLpro inhibitor -1, SSB-PriA inh -25, PrPC confirm 53* and LD9 cytotox 19*.
`CCOC(=O)[C@]12Cc3cc(Cl)ccc3[C@H]1N(Cc1ccccc1)C(=O)c1cc(OC)ccc12` gave PrPC TRFRET 17.
For Cc1csc(C(=O)NC2CCC(Oc3cnccn3)CC2)c1 (stereo not given) the results were SSB-PriA inh 1.
O=C(N/N=C/c1ccc(O)cc1O)/C(=C/c1ccccc1)CCO was read as PrP 5UTR inh -22, BJeLR lethal -12, PrPC TRFRET 30*, 3CLpro inhibitor -1, PrPC confirm 32* and LD9 cytotox 17*.
`N#CC1c2ccccc2-n2nncc2CN1Cc1cc(Cl)cc(Cl)c1` (stereo not given) gave PrP 5UTR inh 33, PrPC TRFRET 68*, SSB-PriA inh -4, PrPC confirm 91* and LD9 cytotox 98*.
For COc1cccc(OCC(=O)N(CCc2cccs2)C2CC2)c1 the results were SSB-PriA inh -16.
Screening COc1c(F)cc2[nH]c3c(c2c1F)CCNC3=O returned PrP 5UTR inh -2, BJeLR lethal -2, PrPC TRFRET 30*, SSB-PriA inh -4, PrPC confirm 6 and LD9 cytotox -5.
Screening O=C1C(=O)c2cccnc2-c2ncccc21 returned PrPC TRFRET 31*, PrPC confirm 62* and LD9 cytotox 99*.
`CCN1/C(=C/c2ccc3cccc(C)c3[n+]2CC)Sc2ccccc21` gave PrP 5UTR inh -26, BJeLR lethal 34, PrPC TRFRET 28*, 3CLpro inhibitor -11, SSB-PriA inh 16, PrPC confirm 36* and LD9 cytotox 54*.
CC1CC(N(C(=O)c2ccc(Cl)cc2)c2ccccc2)c2ccccc2N1C(=O)c1ccco1 (stereo not given) was read as PrP 5UTR inh -27, BJeLR lethal -1, PrPC TRFRET 25*, 3CLpro inhibitor 6, SSB-PriA inh 29, PrPC confirm 13 and LD9 cytotox -3.
CCC(Sc1ncnc2sc(C)c(C)c12)C(=O)OC (stereo not given) was read as PrP 5UTR inh -18, BJeLR lethal -1, PrPC TRFRET 80*, 3CLpro inhibitor 1, SSB-PriA inh -26, PrPC confirm 106* and LD9 cytotox -2.
Screening OC(CNCc1ccccc1)Cn1ccc2ccccc21 (stereo not given) returned PrP 5UTR inh -10, BJeLR lethal -4, PrPC TRFRET 4, 3CLpro inhibitor -5 and SSB-PriA inh 29.
`O=C(NCCCn1ncccc1=O)c1cc(=O)c2ccccc2o1` gave SSB-PriA inh -12.
For CCOC(=O)c1ccccc1NC(=O)Cn1c(=O)n(CCc2ccccc2)c(=O)c2ncccc21 the results were SSB-PriA inh -2.
Screening O=C(NC(=S)Nc1cccc2cc(O)ccc12)c1ccccc1Br returned PrP 5UTR inh 1, BJeLR lethal 4, PrPC TRFRET 2, 3CLpro inhibitor 4 and SSB-PriA inh 15.
For O=[N+]([O-])c1c(Nc2ccc(O)cc2)cc(Cl)c2nonc12 the results were PrP 5UTR inh -60, BJeLR lethal 52*, PrPC TRFRET 80*, 3CLpro inhibitor 4, SSB-PriA inh -1, PrPC confirm 94* and LD9 cytotox 99*.
Screening Cc1cccc(-n2c(-c3ccco3)n[nH]c2=S)c1 returned PrP 5UTR inh -9, BJeLR lethal -6, PrPC TRFRET 31*, 3CLpro inhibitor 0, SSB-PriA inh -14, PrPC confirm 33* and LD9 cytotox -3.
For Cc1nn(C(C)C(=O)O)c(=O)c2c1sc1ccccc12 (stereo not given) the results were PrP 5UTR inh -5, BJeLR lethal 8, PrPC TRFRET 45*, 3CLpro inhibitor -4, SSB-PriA inh -6, PrPC confirm 60* and LD9 cytotox -9.
For Cc1ccccc1Nc1ccc(S(=O)(=O)N2CCOCC2)cc1[N+](=O)[O-] the results were PrP 5UTR inh 3, BJeLR lethal -17, PrPC TRFRET -27, 3CLpro inhibitor 1 and SSB-PriA inh -5.
Screening C/C(=N/Nc1nc(-c2ccccc2)c2cc(Br)ccc2n1)c1nc2ccccc2[nH]1 returned SSB-PriA inh -9.
`COC(=O)c1c(NC(=O)CSc2nnnn2-c2ccccc2OC)sc2c1CCC2` gave SSB-PriA inh 3.
`CCOc1ccccc1NC(=O)c1oc2ccc(C)cc2c1C` gave SSB-PriA inh -14.
Screening CCOc1ccc(-c2cc(C(=O)NCCCn3ccnc3)c3cc(Br)ccc3n2)cc1 returned PrP 5UTR inh -12, BJeLR lethal 2, PrPC TRFRET 25*, 3CLpro inhibitor -6, SSB-PriA inh -7, PrPC confirm 82* and LD9 cytotox 0.
`Oc1ccc2ccc3[nH]cnc3c2c1` gave PrP 5UTR inh -15, BJeLR lethal 0, PrPC TRFRET 32*, 3CLpro inhibitor 0, SSB-PriA inh -9, PrPC confirm 6 and LD9 cytotox -7.
`Cc1cc(S(=O)(=O)NC[C@@H](c2cccs2)N2CCc3ccccc32)ccc1F` gave SSB-PriA inh -2.
CCOC(=O)c1c(-c2ccc(C)s2)csc1N was read as PrP 5UTR inh -1, BJeLR lethal 2, PrPC TRFRET 70*, 3CLpro inhibitor -3, SSB-PriA inh -6, PrPC confirm 54* and LD9 cytotox -2.
Screening O=C(NCc1cccs1)NC[C@H](O)c1ccc2c(c1)CCO2 returned SSB-PriA inh -10.
For CCc1ccc(-c2nc3ccc(Br)cc3c(C(=O)O)c2C)s1 the results were PrP 5UTR inh -26, BJeLR lethal 1, PrPC TRFRET 48*, 3CLpro inhibitor 5, SSB-PriA inh -9, PrPC confirm 84* and LD9 cytotox -3.
Cc1nc(Nc2ncc(C(=O)Nc3c(C)cccc3Cl)s2)cc(N2CCN(CCO)CC2)n1 was read as PrPC TRFRET 25*, PrPC confirm 19 and LD9 cytotox 1.
`CC(=O)Nc1cccc(NC(=O)C2(c3cccs3)CCCC2)c1` gave SSB-PriA inh -8.
`CCN(CC)C(=O)C1CCCc2c1[nH]c1ccc(Cl)cc21` (stereo not given) gave PrP 5UTR inh 5, BJeLR lethal 28, PrPC TRFRET 26*, 3CLpro inhibitor -3, SSB-PriA inh -5, PrPC confirm 7 and LD9 cytotox -7.
